Assay results as given in PubChem BioAssay (Tox21).
Results filed as inconclusive are left out. Activity calls are given as the source filed them. Unless noted, calls follow the shape of the dose curve; as a rule, active = well fitted curve in the direction sought with a large enough effect in the repeat runs; inconclusive = weak or mixed curves; inactive = no such curve, though single readings can be large; an effect the other way counts as inactive or inconclusive.

Tests used:
[1] = qHTS assay to identify small molecule agonists of the vitamin D receptor (VDR) signaling pathway - cell viability counter screen (AID 743224); also: series mostly up to about 63 µM; nearly all actives have a fitted effect of over 50% in size
Procedure, shortened: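 Luminescence from CellTiter-Glo, read after 30 min at room temperature, reports viability of VDR-bla cells treated with compounds for 16 h at 37C in the wells used for the beta-lactamase FRET read.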

[2] = qHTS assay to identify small molecule agonists of the NFkB signaling pathway (AID 1159509; active = well fitted curve in the direction sought with a large enough effect in the signal ratio in the repeat runs, not every such curve was filed as active; the % refers to the signal ratio; also: series mostly up to about 61 µM)
Procedure, shortened: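 NFkB-bla ME-180 cells carry a beta-lactamase reporter under an NF-kB response element. They were plated overnight, then exposed to compounds for 5 h at 37 C. Read-out is LiveBLAzer FRET after 1.5 hr at room temperature (405 nm excitation; 460/530 nm emission).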

[3] = qHTS assay to identify small molecule agonists of the NFkB signaling pathway - cell viability counter screen (AID 1159515; calls by dose curve; also: series mostly up to about 61 µM; nearly all actives have a fitted effect of over 55% in size)
Procedure, shortened: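 Luminescence from CellTiter-Glo (30 min, room temperature) gives viability, measured in the same wells as the beta-lactamase reporter read. Cells were NFkB-bla ME-180, 2,000 per well, treated 5 hr with compounds.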

[4] = qHTS assay to identify small molecule agonists of the endoplasmic reticulum stress response signaling pathway - cell viability counter screen (AID 1159517; calls by dose curve;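 also: HeLa cells carrying an ER stress response element beta-lactamase reporter; series mostly up to about 61 µM; nearly all actives have a fitted effect of over 50% in size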)
Procedure, shortened: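 HeLa cells carrying an ESRE-driven beta-lactamase reporter receive compound for 5 hr at 37 C. Cell viability is then gauged with CellTiter-Glo by luminescence, 30 min at room temperature.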

[5] = target: Nuclear receptor ROR-gamma (Homo sapiens) (UniProt P51449); assay: qHTS assay to identify small molecule antagonists of the retinoid-related orphan receptor gamma (ROR-gamma) signaling pathway (AID 1159521; also: nearly all actives have a fitted effect of over 50% in size; also: potency is read from the fitted curve at half-maximal effect)
Procedure, shortened: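 Tet-on RORγ CHO cells carrying a ROR response element–luciferase reporter were pretreated with compounds for 2 h, then induced with 1 uM (final) doxycycline hyclate for 16 h at 37 C. Antagonism was read as decreased ONE-Glo luminescence.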

[6] = qHTS assay to identify small molecule agonists of the AP-1 signaling pathway - cell viability counter screen (AID 1159525; calls by dose curve; also: nearly all actives have a fitted effect of over 55% in size)
Procedure, shortened: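 Luminescent ATP readout (Cell Titer Glo, 30 min RT), normalised to DMSO and tetra n-octyl ammonium bromide controls. Cells were ME-180 AP-1-bla in 0.5% dialyzed FBS Opti-MEM, with a 5 h, 37 °C compound exposure.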

[7] = qHTS assay to identify small molecule agonists of the AP-1 signaling pathway (AID 1159526; calls by dose curve; also: potency is read from the fitted curve at half-maximal effect)
[8] = qHTS assay to identify small molecule agonists of the RXR signaling pathway - cell viability counter screen (AID 1159529); also: series mostly up to about 77 µM; nearly all actives have a fitted effect of over 50% in size
Procedure, shortened: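 RXR-alpha-UAS-bla HEK 293T cells in medium with 2% charcoal-stripped FBS were preincubated 5 hr, then exposed to compounds for 16 hr at 37 C. Viability was read as CellTiter-Glo luminescence after 30 min at room temperature.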

[9] = qHTS assay to identify small molecule antagonists of the retinoid acid receptor (RAR) signaling pathway - cell viability counter screen (AID 1159551); also: nearly all actives have a fitted effect of over 35% in size
Procedure, shortened: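 Luminescent ATP quantitation (CellTiter-Glo) gave cell viability in C3RL4 cells exposed to test chemicals for 6 h at 37 C alongside 1 uM final retinol.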

[10] = qHTS assay to identify small molecule antagonists of the retinoic acid receptor (RAR) signaling pathway (AID 1159552; also: nearly all actives have a fitted effect of over 50% in size)
Procedure, shortened: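 RARE-luc C3RL4 cells; cpds + 1 uM (final) retinol, 6 hr, 37 C/5% CO2; luciferase reagent, 30 min RT, luminescence readout. Inhibitors of retinol-driven signal scored.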

[11] = qHTS assay to identify small molecule agonists of the retinoic acid receptor (RAR) signaling pathway (AID 1159553); also: potency is read from the fitted curve at half-maximal effect
Procedure, shortened: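 Luminescence from a RARE-driven luciferase reporter in C3RL4 cells served as the read-out, measured after 30 min with detection reagent at room temperature. Compounds in DMSO were applied for 6 hr at 37 C following overnight seeding.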

[12] = qHTS assay to identify small molecule antagonists of the vitamin D receptor (VDR) signaling pathway - cell viability counter screen (AID 743225); also: nearly all actives have a fitted effect of over 50% in size
Procedure, shortened: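 VDR-bla HEK 293T cells, 4 h pre-incubation at 37C, then compound plus 1-alpha,25-dihydroxyvitamin D3 (3 nM final) for 16 h. After the beta-lactamase FRET read, CellTiter-Glo was added to the same wells; luminescence after 30 min at room temperature.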

[13] = qHTS assay to identify small molecule agonists of the endoplasmic reticulum stress response signaling pathway (AID 1159516; active = well fitted activation curve with a large enough effect in the signal ratio in the repeat runs, not every such curve was filed as active; the % refers to the signal ratio)
Procedure, shortened: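 Read-out is beta-lactamase cleavage of a FRET substrate (405 nm excitation; 460 and 530 nm emissions) in ESRE-bla HeLa cells after a 5 hr compound exposure at 37 C. Substrate incubation ran 2 hr at room temperature.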

[14] = target: Retinoic acid receptor RXR-alpha (Homo sapiens) (UniProt P19793); assay: qHTS assay to identify small molecule agonists of the RXR signaling pathway (AID 1159527; calls by dose curve; also: nearly all actives have a fitted effect of over 35% in size)
Procedure, shortened: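 GeneBLAzer RXR-alpha-UAS-bla HEK 293T cells in medium with 2% charcoal-stripped FBS, pre-incubated 5 hr at 37 C, then exposed to compounds 16 hr. Beta-lactamase reporter read by FRET substrate, 2 hr room temperature, 460/530 nm emission.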

[15] = qHTS assay to identify small molecule antagonists of the retinoid-related orphan receptor gamma (ROR-gamma) signaling pathway - cell viability counter screen (AID 1159520); also: nearly all actives have a fitted effect of over 50% in size
Procedure, shortened: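 Cytotoxicity was read from cellular ATP (CellTiter-Glo luminescence) after 16 hr at 37 C with 1 uM doxycycline induction. The inducer was added 2 hr after compound transfer to Tet-on ROR gamma CHO cells.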

Measured: Potency

Retinoic acid receptor RXR-alpha (Homo sapiens), sequence (P19793 whole entry, looked up): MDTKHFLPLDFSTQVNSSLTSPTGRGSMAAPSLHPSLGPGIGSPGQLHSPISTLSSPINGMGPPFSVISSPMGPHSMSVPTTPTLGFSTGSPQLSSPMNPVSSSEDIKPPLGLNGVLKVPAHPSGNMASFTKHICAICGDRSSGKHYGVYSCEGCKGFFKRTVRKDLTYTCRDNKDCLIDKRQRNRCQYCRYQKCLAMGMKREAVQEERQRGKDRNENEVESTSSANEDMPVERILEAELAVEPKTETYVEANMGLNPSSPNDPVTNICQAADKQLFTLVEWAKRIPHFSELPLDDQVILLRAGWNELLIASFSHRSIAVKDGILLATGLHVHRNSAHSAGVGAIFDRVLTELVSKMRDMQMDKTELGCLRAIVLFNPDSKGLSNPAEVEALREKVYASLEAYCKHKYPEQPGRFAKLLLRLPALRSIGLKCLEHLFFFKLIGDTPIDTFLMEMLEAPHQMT

O=C(O)COCC(=O)O
inactive: [1] | [2] | [3] | [4] | [5] | [6] | [7] | [8] | [9] | [10] | [11]

O=C(Cl)c1ccc(F)c(Cl)c1
inactive: [1] | [12] | [2] | [3] | [13] | [4] | [5] | [6] | [7] | [9] | [11]

Cc1ccc(S(=O)(=O)NC(=O)NC2CCCC2)cc1
inactive: [1] | [12] | [2] | [3] | [13] | [4] | [5] | [6] | [14] | [9] | [10] | [11]

CC(=O)S[C@H](C(=O)N[C@H]1Cc2ccccc2[C@H]2CCC[C@@H](C(=O)O)N2C1=O)C(C)C
inactive: [1] | [12] | [2] | [3] | [4] | [5] | [6] | [7] | [8] | [9]

CC(C)(O)C(=O)O
inactive: [1] | [2] | [13] | [4] | [15] | [5] | [6] | [7] | [8] | [9] | [10] | [11]

CCCCCCCCCCCCN1CCOCC1
inactive: [1] | [12] | [2] | [3] | [13] | [4] | [6] | [7] | [8] | [9]

O=C(O)c1c2ccccc2cc2ccccc12
inactive: [1] | [12] | [2] | [3] | [4] | [15] | [6] | [8] | [9]
active: [5] 13.6 µM | [7] 24.5 µM

Clc1ccccc1-c1nc(-c2ccncc2)no1
inactive: [1] | [12] | [2] | [3] | [4] | [15] | [5] | [6] | [7] | [8] | [9] | [10]
active: [11] 2.11 µM

O=C(OC1C[C@H]2CC[C@@H](C1)[N+]21CCCC1)C(O)(c1ccccc1)c1ccccc1 (stereo not given in full)
inactive: [1] | [12] | [2] | [3] | [4] | [15] | [5] | [6] | [14] | [8] | [9] | [10] | [11]

CCC1=C(C)CN(C(=O)NCCc2ccc(S(=O)(=O)NC(=O)NC3CCC(C)CC3)cc2)C1=O (stereo not given)
inactive: [1] | [12] | [2] | [3] | [4] | [15] | [5] | [6] | [7] | [8] | [9] | [10] | [11]

Nc1nc(Cl)nc2c1ncn2[C@H]1C[C@H](O)[C@@H](CO)O1
inactive: [1] | [12] | [2] | [3] | [4] | [15] | [6] | [7] | [8] | [9]

C[C@]12CCC(=O)C=C1[C@@H]1C[C@@H]1[C@H]1[C@@H]3[C@@H]4C[C@@H]4[C@@]4(CCC(=O)O4)[C@@]3(C)CC[C@@H]12
active: [5] 7.5 µM
inactive: [1] | [12] | [2] | [3] | [4] | [6] | [7] | [8] | [9] | [11]

N#Cc1ccc(CC(=O)c2cccc(C(F)(F)F)c2)cc1
inactive: [1] | [2] | [3] | [4] | [15] | [5] | [6] | [7] | [8] | [9] | [10] | [11]

CCC(=O)O[C@@H]1C[C@H]2CC[C@]1(C)C2(C)C
inactive: [1] | [2] | [3] | [13] | [4] | [5] | [6] | [14] | [9] | [10] | [11]

O=C(OCCN1CCOCC1)c1cccnc1Nc1cccc(C(F)(F)F)c1
inactive: [1] | [12] | [2] | [3] | [4] | [15] | [5] | [6] | [7] | [8] | [9]

O=S(=O)(O)c1cc(Cl)c(Cl)cc1Cl
inactive: [1] | [2] | [3] | [4] | [15] | [5] | [6] | [7] | [8] | [9]

Clc1nc2ccccc2nc1Cl
inactive: [12] | [2] | [3] | [4] | [15] | [5] | [6] | [7] | [11]

Cc1ccc2ccccc2c1[N+](=O)[O-]
inactive: [1] | [12] | [2] | [3] | [4] | [15] | [5] | [6] | [7] | [8] | [9] | [10] | [11]

CC(C)=CCCC(C)C=O (stereo not given)
inactive: [1] | [12] | [2] | [3] | [4] | [15] | [5] | [6] | [7] | [9] | [10] | [11]

CCCC1CCOC(C)S1 (stereo not given)
inactive: [1] | [12] | [2] | [3] | [13] | [4] | [6] | [7] | [8] | [9]
